About 83,000 compounds went through this panel and 20% of them were active in at least one assay; those are over-represented in the sample as a whole.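 Activity criterion: percent growth below 10, measured after cells in 96-well plates were exposed to a single compound concentration for 48 hours.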 Unmarked numbers belong to inactive results. Activity calls are given as the source filed them.
Test system: M14 melanoma
Test: NCI-60 one-dose screen, 48 h (100 = growth as untreated, 0 = no growth, -100 = all killed)
Conditions: 10 µM unless noted
Experimental: Growth inhibition of the M14 human tumor cell line is measured as a screen for anti-cancer activity. Cells are grown in 96 well plates and exposed to the test compound for 48 hours. Compounds are tested at a single concentration, which is 10^-5 M for most compounds. The reported endpoint is percent growth (GI% or GIPRCNT), where numbers from 0 - 100% represent growth inhibition, and numbers from -100% - 0 represent cell death. For example, a value of 40 represents 60% growth inhibition. A value of 0 means no net growth occurred over the course of the experiment. A value of -40 indicates 40% of cells at the beginning of the experiment died by the end of the experiment. A value of -100 means all cells are dead at the end of the experiment.
NCI-60 Human Tumor Cell Lines Screen was performed using the standard one-dose NCI protocol, which is described in more detail at https://dtp.cancer.gov/discovery_development/nci-60/default.htm.
Compounds with GIPRCNT values below 10 were considered active. Activity score was based on GIPRCNT using the following formula: […]
Score is 0 for GIPRCNT values of 100 or above, 50 for GIPRCNT values of 0, and 100 for GIPRCNT values of -100.

Compound | growth
O=C(COc1ccc(/C=C2\Oc3ccccc3C2=O)cc1)Nc1nccs1 | 105%
COc1ccc(-c2cc(-c3ccc(Cl)cc3)c(C#N)c(=O)n2CCCCC(=O)NO)cc1 | 72.6%
Cn1cc(-c2nc(-c3c[nH]c4c(Cl)nccc34)cs2)c2ccccc21 | 97.2%
CCOC(=O)C1=C(c2ccccc2)N=C2SC=C(c3cccc([N+](=O)[O-])c3)N2C1c1ccc(O)cc1 (stereo not given) | 101%
Cc1ccc(-c2nnc(SCc3nc(N)nc(Nc4ccccc4F)n3)n2-c2ccccc2)cc1 | 103%
COC(=O)c1c(C)nc(C)c2c1C(=O)C(Br)=C(NCCCCO)C2=O | 46.9%
C=C(C)[C@@H]1CC[C@]2(COCCCNCCCN)CC[C@]3(C)[C@H](CC[C@@H]4[C@@]5(C)CC[C@H](OCCCN)C(C)(C)[C@@H]5CC[C@]43C)[C@@H]12 | -83% (active)
O=C1NC(=O)C(=Cc2cc(-c3ccc(Cl)cc3)n(-c3ccccc3)n2)C(=O)N1 | 93.1%
COc1ccc(/C=N\NC(=O)c2ccc3nc(-c4ccc(Cl)cc4)[nH]c3c2)cc1 | 26.2%
O=C(OCc1ccc2c(Br)cc(Br)c(O)c2n1)N1CCN(C(=O)c2cc3ccccc3[nH]2)CC1 | 30%
CC(C)(C)c1ccc(C(=O)Nc2sc3c(c2C#N)CCC(=O)C3)cc1 | 8.73% (active)
O=C(c1ccccc1)[C@@H](c1ccccc1)[C@]1(O)C(=O)Nc2ccccc21 | 95.5%
Nc1ncc(-c2ccc3ncnc(N4CCc5ccc(Cl)cc54)c3c2)cn1 | 8.74% (active)
CCOC(=O)c1cc(C(=O)c2cc(OC)cc(OC)c2)n2ccccc12 | 3.55% (active)
O=C(Nc1cccc(Cl)c1)Oc1c(Cl)c(Cl)c(Cl)c(Cl)c1Cl | 97.3%
COc1ccc(N/N=C/c2ccc3c(c2)Sc2ccccc2N3C)cc1 | 40.9%
C#CCOc1cc(/C=N/Nc2nc(-c3ccc(OC)cc3)cs2)ccc1O | 94.2%
N#Cc1c(-c2ccc(Cl)cc2)nc(NN=Cc2cccc(Cl)c2)nc1N1CCOCC1 | 84.6%
CCOC(=O)c1c2c(n3ccc(NC(=O)CCN4CCCC4)cc13)C(=O)c1ncccc1C2=O | 63.7%
Cc1ccc(C2(C)NC(=O)N(CC(=O)Nc3cccc(C)c3)C2=O)cc1 (stereo not given) | 110%

Compound | growth
COc1ccc(NC(=O)c2sc3nc(C)c(C(=O)c4ccccc4)cc3c2N)cc1 | 106%
CC(C)(C)[C@H](OCc1cn([C@H]2C[C@@H](O)[C@@H](CO)O2)c(=O)[nH]c1=O)c1ccc(C#Cc2ccccc2)cc1[N+](=O)[O-] | 45.1%
COc1ccc(S(=O)(=O)NC2c3ccccc3CC2O)cc1OC (stereo not given) | 99.1%
COC12C=C/C(=C(/C(=O)OCc3ccccn3)C(=O)CCCCCCCCC3(OC)C=C/C(=C(/C(=O)OCc4ccccn4)C(=O)CCCCCCCC1)O3)O2 | -23.3% (active)
COC(=O)[C@H](C)NC(=O)c1ccc(NC(=O)c2[nH]c(C)c(Cl)c2Cl)c(OCCN)c1 | 119%
Cc1nc2sc(C(=O)Nc3ccccc3)c(N)c2cc1C(O)c1ccccc1 (stereo not given) | 20.3%
NC(=N\N=C/c1ccc(Cl)cc1Cl)/C(N)=N\N=C/c1ccc(Cl)cc1Cl | 105%
CC/C(=C(/c1ccc(Cl)cc1)c1ccc(OCCCN(C)C)cc1)c1ccc(OC)cc1 | 32.8%
COc1ccc(-c2ccc(-c3ccc(C(=N)N)nc3)s2)cc1 | -56.6% (active)
COc1cc(/C=N/NC(=O)c2ccc3nc(-c4ccc(Cl)cc4)[nH]c3c2)cc(OC)c1OC | 42%
CC(C)(C#N)c1cc(C(=O)Nc2cc(Nc3ncccc3-c3ncnc4nc[nH]c34)ccc2F)cc(C(F)(F)F)c1 | 6.18% (active)
Cc1[nH]c(C2CC(c3ccc(C(F)(F)F)c(F)c3)=NN2C)c(C)c1C(=O)NCC(F)(F)F (stereo not given) | 115%
O=C1NCCS(=O)(=O)/C1=C\C=C\c1cccc(C(F)(F)F)c1 | 7.1% (active)
CN(C)CCOc1ccc(/C(=C(/CCCCCCCCCC[P+](c2ccccc2)(c2ccccc2)c2ccccc2)c2ccccc2)c2ccccc2)cc1 | -79.6% (active)
C#C[C@]1(O)CC[C@H]2[C@@H]3CC=C4c5sc(-c6ccccc6)nc5CC[C@]4(C)[C@H]3CC[C@@]21C | 78.9%
O=C1CC2C=CCN2C=C1NC(=O)c1ccccc1 (stereo not given) | 98.8%
CCn1c2ccccc2c2cc(C(O)c3cccc4ncccc34)ccc21 (stereo not given) | -4.81% (active)
Cc1ccc(-c2nn(CC(=O)N3CCOCC3)c(N)c2C#N)cc1 | 104%
COc1ccc(Nc2nc(Nc3cc(C)[nH]n3)c3cc(OC)c(OC)cc3n2)cc1 | -75.6% [20 µM] (active)
Cc1ccc(Nc2cc(N)nc(N)n2)cc1 | 104%
